Screening results as filed in PubChem.
Hits are enriched below; roughly 5.7% of the tested compounds scored in any of these assays.
hcDAF-12 act – H. contortus DAF-12 activation, primary screen | HEK293 hcDAF-12 lit1-tk-luc reporter, luminescence; 0% DMSO, 100% Δ7-dafachronic acid | activation, % at 6.8 µM | 1.4% of 370,000 active | AID 652067;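 active = activation above the mean of all tested compounds plus 3 SD, cut at about 5.5% in these data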;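 also: 100% = response to 3 µM Δ7-dafachronic acid high control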
DAX1 inh-1 – inhibitors of DAX1 repression of SF-1 activated StAR promoter. HEK293T StAR-luciferase reporter, SF-1/DAX-1 repression relief. inhibition, % at 6.8 µM. 1.1% of 370,000 active. AID 652010;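 active = inhibition above the mean over all tested compounds plus 3 SD, cut at about 3.6% in these data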;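 also: 0% = DAX-1 cells with DMSO and 100% = cells lacking DAX-1 with DMSO; higher inhibition means more luminescence from relief of DAX-1 repression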
ssDAF-12 act – activators of S. stercoralis DAF-12 nuclear receptor. HEK293 ssDAF-12/GRIP1 lit1-tk-luc reporter, luminescence; % of 3 µM dafachronic acid response. 1% of 370,000 active. activation, % at 6.8 µM;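 active = activation above the mean over all tested compounds plus 3 SD, cut at about 0.9% in these data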;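 also: 0% = DMSO-only wells and 100% = 3 µM delta7-dafachronic acid wells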
hgDAF12 agonist – hgDAF-12 agonism, primary luciferase screen | HEK293 GAL4-hgDAF12 UAS-luciferase reporter, agonist luminescence; normalized to butyrate control | activation, % at 6.8 µM | 1.8% of 370,000 active;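 active = activation above a cutoff set at the mean of all screened compounds plus 3 SD, cut at about 10% in these data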;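 also: 0% = DMSO wells and 100% = sodium butyrate wells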
AHR act – activates the human aryl hydrocarbon receptor. P35869. AHR-responsive luciferase reporter cells, luminescence. activation, % at 5 µM. 2.5% of 320,000 active. AID 2796; in the data active = activation above about 47%;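 also: 0% = vehicle wells and 100% = reference agonist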
DAX1 inh-2 – NR0B1 (DAX1) inhibition; P51843; HEK293 Gal4-DAX1 luciferase reporter, luminescence; inhibition, % at 6.75 µM; 0.99% of 340,000 active; AID 504766;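 active = inhibition above the mean over all tested compounds plus 3 SD, cut at about 4.2% in these data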;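 also: 0% = DAX1-transfected cells with DMSO and 100% = empty-vector control cells with DMSO; inhibition shows as a rise in luminescence from relieved DAX1 repression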
DAX1 inh confirm – NR0B1 (human) inhibition, confirmation | inhibition, % at 6.8 µM | HEK293T StAR-promoter luciferase reporter, SF-1/DAX-1 repression | 87% of 2,400 active | shares compounds with DAX1 inh-1;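 active = inhibition above the average of every tested compound plus 3 SD, cut at about 3.8% in these data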;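 also: 0% = DAX-1 cells with DMSO and 100% = no DAX-1 control cells with DMSO; active compounds raise luminescence by relieving repression of the StAR reporter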
Target sequence (P51843 whole entry, looked up): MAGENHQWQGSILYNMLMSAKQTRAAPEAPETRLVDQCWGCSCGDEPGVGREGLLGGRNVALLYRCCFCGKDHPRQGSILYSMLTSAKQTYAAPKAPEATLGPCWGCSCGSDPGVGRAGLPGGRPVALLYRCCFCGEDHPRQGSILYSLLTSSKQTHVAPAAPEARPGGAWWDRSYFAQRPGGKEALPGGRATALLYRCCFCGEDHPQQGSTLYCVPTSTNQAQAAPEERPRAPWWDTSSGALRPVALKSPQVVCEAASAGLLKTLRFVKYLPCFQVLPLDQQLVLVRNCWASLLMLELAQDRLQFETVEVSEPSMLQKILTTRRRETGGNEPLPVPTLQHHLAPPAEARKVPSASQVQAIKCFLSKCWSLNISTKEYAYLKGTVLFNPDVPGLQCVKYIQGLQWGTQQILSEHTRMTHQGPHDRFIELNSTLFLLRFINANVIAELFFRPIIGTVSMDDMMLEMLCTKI
SF1 AF2mut Luc – nonselective inhibitor or artifact in SF-1 mutant DAX1 counter-screen; shares compounds with DAX1 inh-1; HEK293 StAR-luciferase, SF-1 AF2 mutant, luminescence; inhibition, % at 6.8 µM; 78% of 2,400 active;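 active = inhibition above the mean of all tested compounds plus 3 SD, cut at about 3% in these data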;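 also: 0% = DAX-1 transfected cells with DMSO and 100% = cells without DAX-1 with DMSO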
The depositor's hits bear a star; nt = not tested or not shown.

SMILES	hcDAF-12 act	DAX1 inh-1	ssDAF-12 act	hgDAF12 agonist	AHR act	DAX1 inh-2	DAX1 inh confirm	SF1 AF2mut Luc
CC(=O)N(C)c1nnc(-c2ccccn2)s1	-1	0	-1	5	-1	1	nt	nt
C/C(N)=C(/C#N)C(=O)CSc1nnc(Nc2ccccc2C)s1	0	0	-1	2	5	1	nt	nt
OC[C@H]1O[C@H](c2nc(-c3nc(-c4cccs4)no3)cs2)C[C@@H]1O	3	4.8*	0	12*	nt	nt	5.7*	3
COc1ccccc1Nc1cc(C)nc2c(C)cccc12	0	1	-2	-2	nt	0	nt	nt
COc1ccc2oc(C(=O)NCCC(C)C)c(C)c2c1	5	6.1*	0	9	13	2	14*	6.2*
CC1(C(=O)Nc2cccc(C#N)c2)CCN1C(=O)c1ccccc1CCc1ccccc1 (stereo not drawn)	-1	1	-1	1	nt	nt	nt	nt
CC(=O)Nc1ccc(-c2ccnc3c2CC(C(=O)NCc2ccco2)O3)cc1 (stereo not drawn)	5	4.7*	1	-2	nt	nt	12*	-6
ON=Cc1ccnc2ccccc12	-1	0	-1	0	nt	2	nt	nt
COc1ccc(NC(=O)CN(C)C(=O)CSc2nc3ccccc3s2)cc1	4	5.0*	1	8	16	2	2	2
C/C(=N\NC(=O)c1ccoc1C)c1ccc(Br)s1	2	5.8*	-1	10	-2	2	2	0
COc1ccccc1OCCCC(=O)Nc1nnc(C2CCCO2)s1 (stereo not drawn)	1	6.1*	-1	0	2	1	4.2*	3.7*
COc1ccc(-c2cc3nc4n(c(=O)c3s2)CCC4)cc1	5	6.6*	0	7	-9	-5	7.3*	-1
COC(=O)CCCCCCCCC(=O)Nc1nc2ccccc2s1	0	0	-1	1	11	0	nt	nt
O=C(c1ccc(F)cc1)n1ccc(-c2cnc(-c3ccccc3)s2)n1	5.9*	5.0*	0.9*	13*	-2	3	13*	5.5*
CC(C)NC(=O)N[C@H]1CC[C@H](CC(=O)NCc2ccc(Oc3ccccc3)cc2)O[C@@H]1CO	0	4.5*	-1	2	nt	nt	0	3
c1ccc(CSc2nc3ncccn3n2)cc1	2	6.8*	0	10	2	1	8.4*	4.8*
O=C(NCC1(N2CCCCC2)CCCCC1)c1cccc(NS(=O)(=O)c2ccccc2)c1	0	6.9*	-1	0	-3	0	8.3*	4.1*
COCCN(Cc1nnc(-c2cccs2)o1)C(=O)CN1C(=O)NC2(CCCCC2)C1=O	-2	0	-1	-5	-1	0	nt	nt
CCSc1nnc(-c2ccccc2N=Cc2c(C)[nH]n(-c3ccccc3)c2=O)c(=O)[nH]1	-2	0	-1	4	8	0	nt	nt
Cc1cccc(C(=O)Nc2ccn(C)n2)c1	0	4.9*	-1	8	nt	2	5.8*	3.0*
CSc1ccc(C2C(C(=O)c3ccco3)=C(O)C(=O)N2c2nnc(SC)s2)cc1 (stereo not drawn)	4	6.4*	-1	12*	8	-1	3	3.1*
CN1OC[C@@H]2CN3C(=Nc4cc(C(F)(F)F)cc(C(F)(F)F)c4)Sc4ccccc4[C@@H]3C[C@@H]21	-1	-1	-1	-3	nt	nt	nt	nt
COc1ccc(C(=O)CCC(=O)Nc2cccnc2)cc1OC	0	0	-1	1	16	-1	nt	nt
COc1cccc(/C=C/C(=O)NNC(=O)c2ccccc2)c1OC	3	5.2*	-1	8	7	3	5.1*	2
Nc1c(C(=O)Nc2ccc3c(c2)OCCO3)nnn1Cc1ccccc1Cl	2	7.0*	-1	7	-11	0	9.1*	5.5*
SMILES	hcDAF-12 act	DAX1 inh-1	ssDAF-12 act	hgDAF12 agonist	AHR act	DAX1 inh-2	DAX1 inh confirm	SF1 AF2mut Luc
Cc1cc(C)cc(C(=O)OCC(=O)NCc2cccs2)c1	-3	0	-2	0	5	2	nt	nt
CCC(=O)Nc1ccccc1C(=O)OCC(=O)c1ccc2ccccc2c1	-2	-1	-2	-4	2	-1	nt	nt
CCCCCCC[C@@H](C/C=C/CCC(=O)N(C)C/C(=C/Cl)C/C(=C\C(=O)N1CC(OC)=CC1=O)OC)OC	0	19*	0	-12	11	3	6.2*	-5
Cc1ccc(Nc2nc(-c3ccc(O)c(O)c3)cs2)nc1	-1	-1	-2	-1	nt	nt	nt	nt
Cc1ccc2occ(/C=N/NC(=O)c3ccccc3O)c(=O)c2c1	6.4*	10*	0	5	40	1	7.3*	7.6*
Cc1ccc2nc(NC(=O)COC(=O)c3cccnc3)sc2c1	4	5.6*	-1	12*	14	1	4.0*	3
CC(=O)c1ccc(-c2c(CCO)sc3ccccc23)cc1	2	5.7*	-1	8	nt	nt	3	3.0*
CN(C(=O)c1cccc(NC(=O)Cc2ccc(NC(=O)C3CCN(C(=O)C4CC4)CC3)cc2)c1)C1CCC1	1	5.0*	0	0	nt	-2	2	2
O=C(Nc1ncc(Cc2ccccc2)s1)C1CCCO1 (stereo not drawn)	4	8.3*	1	13*	3	0	11*	4.8*
O=C(Cc1cccc(NC(=O)C2CCN(C(=O)CCc3ccccc3)CC2)c1)Nc1cccc(C(=O)N2CCCCC2)c1	-2	-1	-2	0	nt	-1	nt	nt
Cc1nn(-c2ccccc2)c(Cl)c1C(=O)OCC(=O)NCCc1ccccc1	-1	-1	-1	-2	nt	0	nt	nt
COc1ccc(S(=O)(=O)N2CCC(C(=O)NCCCc3ccccc3)CC2)cc1	-1	-1	-1	-2	-1	0	nt	nt
Cc1ccc(NC(=O)N2CCCCCC2)cc1C	3	5.9*	0	5	3	2	8.1*	5.4*
CC(=O)n1ccnc1	0	-1	-1	2	-2	2	nt	nt
O=c1[nH]c(=O)n([C@H]2C[C@H](O)[C@@H](CO)O2)cc1I	1	5.6*	0	10	-1	0	14*	6.1*
CC1CCC(NC(=O)CSc2nncs2)CC1 (stereo not drawn)	0	1	-1	8	-3	1	nt	nt
CC1=C(/C=C/C(C)=C/C=C/C(C)=C\C(=O)O)C(C)(C)CCC1	-3	5.9*	-1	-5	-7	-1	18*	7.5*
